Measured values taken from PubChem BioAssay (NCI).
Compounds without any hit were thinned out: in the full panel of roughly 83,000, 20% have a hit.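 Interpretation: 100, growth as untreated; towards 0, rising growth inhibition; 0, no net growth; 0 to -100, cell death. Compounds scoring below 10 were considered active.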 Values without a mark were called inactive. Activity calls are given as the source filed them.

Legend:
Assay in all cases: NCI-60 one-dose screen, 48 h (100 = growth as untreated, 0 = no growth, -100 = all killed)
NCI-H522 lung = conditions: 10 µM unless noted
COLO 205 colon = conditions: 10 µM
SF-295 CNS = conditions: 10 µM unless noted
SNB-19 CNS = conditions: 10 µM unless noted
LOX IMVI melanoma = conditions: 10 µM unless noted
EKVX NSCLC = conditions: 10 µM unless noted
SN12C renal = conditions: 10 µM unless noted
TK-10 renal = conditions: 10 µM unless noted
CAKI-1 renal = conditions: 10 µM unless noted
CCRF-CEM leukemia = conditions: 10 µM unless noted
SR leukemia = conditions: 10 µM
RPMI-8226 leukemia = conditions: 10 µM unless noted
OVCAR-4 ovarian = conditions: 10 µM unless noted
IGROV1 ovarian = conditions: 10 µM
BT-549 breast = conditions: 10 µM
HCC-2998 colon = conditions: 10 µM unless noted
MALME-3M melanoma = conditions: 10 µM unless noted
SK-MEL-28 melanoma = conditions: 10 µM unless noted

Row | SMILES | growth (NCI-H522 lung) | growth (COLO 205 colon) | growth (SF-295 CNS) | growth (SNB-19 CNS) | growth (LOX IMVI melanoma) | growth (EKVX NSCLC) | growth (SN12C renal) | growth (TK-10 renal) | growth (CAKI-1 renal) | growth (CCRF-CEM leukemia) | growth (SR leukemia) | growth (RPMI-8226 leukemia) | growth (OVCAR-4 ovarian) | growth (IGROV1 ovarian) | growth (BT-549 breast) | growth (HCC-2998 colon) | growth (MALME-3M melanoma) | growth (SK-MEL-28 melanoma)
1 | CCC1([N+](=O)[O-])COP(=O)(NCc2cccnc2)OC1 (centres undefined) | 109% | 119% | 104% | 108% | 102% | 106% | 114% | 109% | 103% | 101% | 105% | 104% | 112% | 118% | 114% | 115% |  | 
2 | O=C(O)c1nn(Cc2ccc(Cl)cc2)c2ccccc12 | 96.8% | 111% |  | 96.7% | 101% |  | 93.7% | 123% | 106% | 98.7% | 97.3% | 98.4% | 100% | 122% | 122% | 120% | 113% | 119%
3 | COc1ccc(OC)c(/C=C(/C)[N+](=O)[O-])c1 | -78.1% (active) | -38.9% (active) | 110% | 97.6% |  | 83.9% | 32.3% | -19.1% (active) | 6.25% (active) | -2.22% (active) | -7.63% (active) |  | 64.4% | -24.8% (active) |  | 106% |  | 74.7%
4 | CC(N)Cc1ccc(O)cc1 (centres undefined) | 105% | 128% | 118% |  | 99.2% | 107% | 105% | 98.3% | 103% | 93.9% | 55.4% | 98.3% | 124% | 111% | 126% | 111% | 98.6% | 124%
5 | CC1(C)N=C(N)N=C(N)N1c1ccc(OCCCCOc2ccc(S(=O)(=O)F)cc2)c(Cl)c1 | 5.92% (active) | 20.4% | 16.3% | 24.4% | 14.7% |  | 17.4% | 11.3% | 44.5% | 16% |  | 7.96% (active) |  | 33.1% | 28.8% | 32.4% | 45.9% | 31.3%
6 | ClCCN(CCCl)c1nc(Cl)c(C2CC(c3ccc(Cl)cc3)=NN2c2cc(Cl)cc(Cl)c2)s1 (centres undefined) | 80% | 105% | 101% |  | 106% | 102% | 92% | 109% | 82.9% | 99.7% | 93.1% |  | 99.7% | 102% | 103% | 109% | 107% | 121%
7 | COc1cc(/C=C\c2cc(OC)c(OC)c(OC)c2)cc(N/C=C\C(=O)c2ccc(OC(F)(F)F)cc2)c1OC | -54.8% (active) | 3.12% (active) | 9.29% (active) | 74.6% | 33.4% |  | 36.5% |  | 45.5% | 8.99% (active) | 4.84% (active) | 11.8% | 57.4% | 48.3% | 44.8% |  |  | 62.2%
8 | c1ccc2nc(OCCN3CC3)ccc2c1 | 47.1% | 68.1% | 75.8% | 87% | 86.3% | 80.7% | 79.9% | 108% | 90.8% | 31.7% | -13.3% (active) | 9.61% (active) | 75.3% |  |  | 86.7% | 113% | 111%
9 | O=C1NC(=O)C(Cc2ccccc2)(Cc2ccccc2)C(=O)N1 | 97.8% | 125% | 105% | 102% |  | 109% | 104% | 99.5% | 114% | 101% | 99.6% | 96.4% | 95.7% |  | 118% | 104% |  | 97.9%
